Rows were chosen to be rich in hits. Some 19% of all compounds tested hit in one or more screens of this group.
TDP1 inh = qHTS Assay for Inhibitors of Tyrosyl-DNA Phosphodiesterase (TDP1) | Tyrosyl-DNA phosphodiesterase 1 (Homo sapiens), Q9NUW8 | recombinant TDP1, AlphaScreen DNA substrate cleavage | Potency, µM (series often up to 130 µM), for inactives: at the top dose activity change, negative = inhibition, actives largely listed as inhibitors | 0.28% of 350,000 active | AID 485290, 2010; also: nearly all actives have a fitted effect of over 40% in size
Target sequence (Q9NUW8 whole entry, looked up): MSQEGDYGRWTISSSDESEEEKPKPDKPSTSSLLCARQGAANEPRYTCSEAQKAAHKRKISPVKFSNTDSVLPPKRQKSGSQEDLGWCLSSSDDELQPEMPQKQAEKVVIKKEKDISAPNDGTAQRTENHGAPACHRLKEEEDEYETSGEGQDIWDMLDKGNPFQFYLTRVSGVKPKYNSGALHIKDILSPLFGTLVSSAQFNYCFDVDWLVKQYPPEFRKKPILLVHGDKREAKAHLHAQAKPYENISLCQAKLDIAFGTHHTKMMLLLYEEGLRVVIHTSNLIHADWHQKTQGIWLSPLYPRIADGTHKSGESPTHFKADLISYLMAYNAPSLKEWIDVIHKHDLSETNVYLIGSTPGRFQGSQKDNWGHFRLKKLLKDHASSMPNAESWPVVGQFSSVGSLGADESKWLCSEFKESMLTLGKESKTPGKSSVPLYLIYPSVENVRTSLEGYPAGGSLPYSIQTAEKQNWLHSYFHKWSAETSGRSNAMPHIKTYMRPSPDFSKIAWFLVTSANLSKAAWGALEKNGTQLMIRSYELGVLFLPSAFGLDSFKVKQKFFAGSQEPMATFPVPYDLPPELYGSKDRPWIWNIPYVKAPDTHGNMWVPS
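Here, a 5' biotin and 3' phosphotyrosine-FITC DNA oligonucleotide reports Tdp1 activity: intact substrate bridges AlphaScreen beads, while cleavage leaves a 3' phosphate and drops signal. All incubations at room temperature.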
VP16 counter = VP16 counterscreen qHTS for inhibitors of ROR gamma transcriptional activity; Drosophila S2 Gal4-VP16 UAS-luciferase, luminescence, 20 h; Potency, µM (top dose mostly 53.6 µM), for the others: at the top dose activity, negative = inhibition, most hits filed as inhibitors; 3.5% of 310,000 active; AID 2546, 2010;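 also: Gal4-VP16 expression switched on by copper sulfate through the metallothionein promoter; nearly all actives have a fitted effect of over 50% in size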
DT40 TDP1 no CPT = qHTS for Inhibitors of human tyrosyl-DNA phosphodiesterase 1 (TDP1): qHTS in cells in absence of CPT; 15% of 420,000 active; AID 686978, 2013; DT40 Tdp1-/- hTDP1 cells, no CPT, ATP luminescence, 48 h; Potency, µM (highest dose often 46.2 µM), without a hit: at the highest dose activity change, negative = growth inhibition, hits mostly inhibitors; also: nearly all actives have a fitted effect of over 55% in size
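Chicken DT40 Tdp1-/- cells stably complemented with human TDP1 were seeded at 400 cells/well with DMSO in place of 20 nM camptothecin. After compound pinning, cells grew at least 48 hr at 37 °C; viability read by CellTiter-Glo luminescence.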
DT40 TDP1 CPT = qHTS for Inhibitors of human tyrosyl-DNA phosphodiesterase 1 (TDP1): qHTS in cells in presence of CPT. AID 686979, 2013. 12% of 420,000 active. Potency, µM (highest dose often 46.2 µM), inactives show at the top dose activity change, negative = growth inhibition, most hits filed as inhibitors. chicken DT40 Tdp1-/-;hTDP1 cells + 20 nM CPT, ATP luminescence, 48 h; also: nearly all actives have a fitted effect of over 55% in size
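Chicken DT40 Tdp1-/- cells complemented with human TDP1, 400 cells/well, exposed to compounds plus 20 nM camptothecin for at least 48 h at 37 C; viability read as ATP content by CellTiter-Glo luminescence.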
RORg inh = qHTS for inhibitors of ROR gamma transcriptional activity; Nuclear receptor ROR-gamma (Mus musculus), P51450; Drosophila S2 Gal4-RORgamma UAS-luciferase reporter, 20 h; Potency, µM (doses to about 53.6 µM), without a hit: top-dose activity change, negative = inhibition, most hits filed as inhibitors; 5.4% of 310,000 active; also: nearly all actives have a fitted effect of over 60% in size
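Luminescence from a UAS-regulated Photinus luciferase reporter in stably transfected Drosophila Schneider cells is measured; decreased signal marks ROR gamma inhibition. Fusion expression is induced by 700 uM copper sulfate for 20 hr.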
Numbers without * were called inactive; ? = inconclusive; . = no result shown; [ ] = remark or other dose. Calls follow the shape of the dose curve; as a rule, active = well fitted curve in the direction sought with a large enough effect; inconclusive = small, poorly fitted or top-dose-only effect, or another doubt; inactive = no such curve, though single readings can be large; an effect the other way counts as inactive or inconclusive. % is scaled to controls: 0 for no effect and ±100 for the full control effect; potency is read from the fitted curve at half-maximal effect.

SMILES | TDP1 inh | VP16 counter | DT40 TDP1 no CPT | DT40 TDP1 CPT | RORg inh
COC(=O)C(CC(C)C)NS(=O)(=O)c1ccccc1Br (stereo not given) | -10% | 12% | . | . | ?
CCOC(=O)N1CCC(c2nc(C)sc2C(=O)O)CC1 | 1% | -19% | -4% | 7% | -12%
O=C1CC(=Nc2ccc([N+](=O)[O-])cc2)NN1c1c(Cl)cc(Cl)cc1Cl | . | . | 26µM* | ? | .
CCc1ccccc1NC(=O)c1cc(-c2cccs2)on1 | 0% | ? | -8% | 2% | -10%
CCNc1nc(NCC)nc(N/N=C/c2ccc(O)c(O)c2)n1 | 5% | -20% | -4% | 23µM* | ?
O=C(NCCc1cccs1)C1CC(c2c(Cl)cccc2Cl)=NO1 (stereo not given) | -2% | 2% | 7.3µM* | 4.1µM* | ?
CC1CCCCN1C(=O)c1ccccc1OC1CCN(S(C)(=O)=O)CC1 (stereo not given) | 5% | -9% | 14% | -11% | 8%
Cc1occc1C(=O)n1nnc2ccccc21 | 1% | ? | 21µM* | ? | ?
CCCCOc1ccccc1C1CC(=O)Nc2cc(OC)c(OC)cc21 (stereo not given) | 6% | . | ? | ? | .
Cc1ccc(Sc2nc(C)c([N+](=O)[O-])c(C)c2C#N)cc1 | . | 3% | ? | ? | -26%
C/C(=C\c1ccccc1)C1Nc2cccc3cccc(c23)N1 | 9% | . | . | . | .
Cc1ccc(C(=O)NCC(=O)OCc2cc(=O)n3nc(C4CCCCC4)sc3n2)cc1 | -1% | . | -1% | -3% | .
O=C1C(=O)N(c2ccccn2)C(c2ccc(F)cc2)/C1=C(/O)c1ccc(Br)cc1 (stereo not given) | . | 1% | ? | -9% | 4%
CCOC(=O)[C@@H](C)N(C(=O)OC(C)(C)C)S(=O)(=O)N(Cc1ccccc1)[C@H](C(=O)OC)C(C)C | . | . | ? | 23µM* | .
CN1/C(=C\C(=O)COC(=O)Cn2nnc(-c3ccccc3)n2)C(C)(C)c2ccccc21 | -1% | 28µM* | 3.7µM* | 4.1µM* | 32%
Cc1ccc(NC(=O)OCCNC(=O)OC(C)C)cc1 | 0% | -6% | ? | 1% | ?
CCOc1ccccc1N(CC(=O)Nc1cccc(OC)c1)S(=O)(=O)c1ccccc1 | -4% | -4% | ? | 29µM* | -7%
Cc1ccc(C)c(C(=O)N2CCC(c3nc4c(nnn4Cc4ccccc4)c(=O)[nH]3)CC2)c1 | 3% | . | 8.2µM* | ? | .
O=C(C1COc2cc(S(=O)(=O)Nc3ccc(Cl)cc3)ccc2O1)N1CCCC1 (stereo not given) | -1% | . | ? | ? | .
O=C(Nc1ccc2c(c1)OCCO2)C(c1cc2ccccc2o1)N1CCN(C/C=C/c2ccccc2)CC1 (stereo not given) | . | . | 16µM* | 15µM* | .
COc1ccc(-c2cc(C(F)(F)F)nc(N3CCN(C)CC3)n2)cc1 | 0% | -11% | 16µM* | ? | 0%
Fc1ccc(-n2c(-c3ccc4ccccc4n3)n[nH]c2=S)cc1Cl | -3% | -10% | ? | 18% | ?
CC(/C=C/c1ccccc1)=N/NC(=O)c1cccc(Br)c1 | -3% | 3.5µM* | 23µM* | ? | 2.2µM*
Cc1cc(C)c(C)c(Cn2c(CO)nc3ccccc32)c1C | 8%[56.1 µM] | ? | ? | ? | 2µM*
COc1c(O)cccc1/C=N/NC(=O)Cn1ccnc1C | 6% | -24% | 23µM* | ? | ?
CCOC(=O)c1c(N)sc2c1C1CCN2CC1 | 5% | -1% | -25% | -26% | 29%
